Data taken from PubChem BioAssay AID1159580 (chemical genetic matrix, 2015).
Hit rate of the full screen: of about 5,500 compounds, about 2,000 (36%) were called active. About 18% were inconclusive and are not listed. Rule as the data show it: active = normalized growth mostly below about 0.91 (no sharp cut-off); inconclusive = no clear call, values can overlap the other calls; inactive = mostly above about 0.92. Some of the results follow.

Assay: chemical genetic growth profiling, strain panel (AID 1159580);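 also: tested at 20 µM; growth read once vehicle control cultures reached saturation at 30 °C; 1 = growth at the plate median or of vehicle wells; lower values mean less growth of the strain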
Details: S. cerevisiae deletion strains, growth OD

Measured: normalized growth

O=C(CCn1c(=O)oc2ccccc21)Sc1ccc(Cl)cc1Cl
active: locus YBR160W, strain CDC28, active compounds read low 0.895 | locus YDL028C, strain MPS1, active compounds read low 0.884 | locus YDL214C, strain PRR2, active compounds read low 0.359 | locus YDR054C, strain cdc34, active compounds read low 0.748 | locus YDR477W, strain SNF1, active compounds read low 0.222 | locus YER123W, strain YCK3, active compounds read low 0.278 | locus YER133W, strain GLC7, active compounds read low 0.435 | locus YFR019W, strain FAB1, active compounds read low 0.311 | locus YGR040W, strain KSS1, active compounds read low 0.289 | locus YGR052W, strain FMP48, active compounds read low 0.306 | locus YGR092W, strain DBF2, active compounds read low 0.164 | locus YHR030C, strain SLT2, active compounds read low 0.149 | locus YHR079C, strain IRE1, active compounds read low 0.253 | locus YHR082C, strain KSP1, active compounds read low 0.281 | locus YHR205W, strain SCH9, active compounds read low 0.286 | locus YJL095W, strain BCK1, active compounds read low 0.229 | locus YJL157C, strain FAR1, active compounds read low 0.503 | locus YJR066W, strain TOR1 (second series), active compounds read low 0.197 | locus YJR066W, strain TOR1, active compounds read low 0.227 | locus YKL048C, strain ELM1, active compounds read low 0.745 | locus YKL067W, strain YNK1, active compounds read low 0.597 | locus YKL101W, strain HSL1, active compounds read low 0.433 | locus YKL203C, strain TOR2, active compounds read low 0.348 | locus YLR113W, strain HOG1, active compounds read low 0.221 | locus YLR133W, strain CKI1, active compounds read low 0.387 | locus YLR403W, strain SFP1, active compounds read low 0.205 | locus YML070W, strain DAK1, active compounds read low 0.519 | locus YMR205C, strain PFK2 (second series), active compounds read low 0.662 | locus YMR277W, strain FCP1, active compounds read low 0.873 | locus YNL020C, strain ARK1, active compounds read low 0.383 | locus YNL183C, strain NPR1, active compounds read low 0.249 | locus YNL307C, strain MCK1 (second series), active compounds read low 0.196 | locus YOL136C, strain PFK27, active compounds read low 0.45 | locus YOR061W, strain CKA2, active compounds read low 0.334 | locus YOR231W, strain MKK1, active compounds read low 0.251 | locus YPL031C, strain PHO85, active compounds read low 0.342 | locus YPL153C, strain RAD53, active compounds read low 0.216 | locus YPL204W, strain HRR25, active compounds read low 0.402 | locus YPL256C, strain CLN2, active compounds read low 0.255
inactive: locus YAR019C, strain CDC15, active compounds read low 0.894 | locus YBL105C, strain PKC1, active compounds read low 0.935 | locus YBR135W, strain CKS1, active compounds read low 0.914 | locus YBR136W, strain MEC1, active compounds read low 0.913 | locus YDL017W, strain CDC7, active compounds read low 0.942 | locus YDL101C, strain DUN1, active compounds read low 0.971 | locus YDL108W, strain KIN28, active compounds read low 0.897 | locus YDL132W, strain cdc53, active compounds read low 0.9 | locus YDR052C, strain DBF4, active compounds read low 0.936 | locus YDR226W, strain ADK1, active compounds read low 0.899 | locus YFL009W, strain cdc4, active compounds read low 0.905 | locus YFL029C, strain CAK1, active compounds read low 0.878 | locus YFR003C, strain YPI1, active compounds read low 0.917 | locus YFR028C, strain CDC14, active compounds read low 0.914 | locus YIL147C, strain SLN1, active compounds read low 0.92 | locus YJL128C, strain PBS2, active compounds read low 0.907 | locus YJR016C, strain ILV3, active compounds read low 0.915 | locus YKL193C, strain SDS22, active compounds read low 0.903 | locus YMR001C, strain CDC5, active compounds read low 0.911 | locus YNL006W, strain LST8, active compounds read low 0.91 | locus YNL161W, strain CBK1, active compounds read low 0.923 | locus YNL207W, strain RIO2, active compounds read low 0.908 | locus YNL222W, strain SSU72, active compounds read low 0.892 | locus YOL078W, strain AVO1, active compounds read low 0.918 | locus YOR329C, strain SCD5, active compounds read low 0.936 | locus YPL209C, strain IPL1, active compounds read low 0.922 | locus YPR025C, strain CCL1, active compounds read low 0.923 | locus YPR106W, strain ISR1, active compounds read low 0.944 | locus YPR111W, strain DBF20, active compounds read low 0.92 | strain NNK1, active compounds read low 0.935 | strain TSCII, active compounds read low 0.898
